In PubChem BioAssay AID1159580 (chemical genetic matrix, 2015):
The whole screen tested about 5,500 compounds, of which about 2,000 (36%) were called active. Another 18% or so got no clear call; they are omitted. Rule as the data show it: active = normalized growth mostly below about 0.91 (no sharp cut-off); inconclusive = no clear call, values can overlap the other calls; inactive = mostly above about 0.92. The list shows a part of the results.

Test: chemical genetic growth profiling, strain panel (AID 1159580);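 also: tested at 20 µM; growth read once vehicle control cultures reached saturation at 30 °C; 1 = growth at the plate median or of vehicle wells; lower values mean less growth of the strain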
Conditions: S. cerevisiae deletion strains, growth OD

Measured: normalized growth

Clc1ccc(C(c2ccc(Cl)cc2)C(Cl)(Cl)Cl)cc1
inactive: locus YAL013W, strain DEP1, stronger effect = lower value 1 | locus YAL021C, strain ccr4, stronger effect = lower value 1.01 | locus YAL026C, strain drs2, stronger effect = lower value 1.01 | locus YAL030W, strain snc1, stronger effect = lower value 1 | locus YBL061C, strain skt5, stronger effect = lower value 1.01 | locus YBR009C, strain hhf1, stronger effect = lower value 0.998 | locus YBR021W, strain FUR4, stronger effect = lower value 0.999 | locus YBR023C, strain chs3, stronger effect = lower value 1.01 | locus YBR171W, strain sec66, stronger effect = lower value 1.01 | locus YBR229C, strain ROT2, stronger effect = lower value 1.02 | locus YBR231C, strain swc5, stronger effect = lower value 1.01 | locus YBR279W, strain paf1, stronger effect = lower value 1.01 | locus YCL011C, strain gbp2, stronger effect = lower value 1.01 | locus YCL016C, strain dcc1, stronger effect = lower value 1.01 | locus YCL029C, strain bik1, stronger effect = lower value 1.01 | locus YCL061C, strain MRC1, stronger effect = lower value 1.01 | locus YCL069W, strain vba3, stronger effect = lower value 0.999 | locus YCR088W, strain abp1, stronger effect = lower value 1.01 | locus YDL005C, strain med2, stronger effect = lower value 1 | locus YDL035C, strain GPR1, stronger effect = lower value 0.983 | locus YDL040C, strain nat1, stronger effect = lower value 1.01 | locus YDL074C, strain BRE1, stronger effect = lower value 1.02 | locus YDL101C, strain DUN1, stronger effect = lower value 1.02 | locus YDL134C, strain PPH21, stronger effect = lower value 1.02 | locus YDL185W, strain tfp1, stronger effect = lower value 0.999 | locus YDL192W, strain arf1, stronger effect = lower value 1 | locus YDR001C, strain nth1, stronger effect = lower value 1.01 | locus YDR069C, strain doa4, stronger effect = lower value 0.992 | locus YDR101C, strain arx1, stronger effect = lower value 0.993 | locus YDR137W, strain rgp1, stronger effect = lower value 1.01 | locus YDR150W, strain NUM1, stronger effect = lower value 1.03 | locus YDR159W, strain sac3, stronger effect = lower value 1.01 | locus YDR162C, strain NBP2, stronger effect = lower value 1.01 | locus YDR195W, strain ref2 1.04 | locus YDR297W, strain sur2, stronger effect = lower value 1.01 | locus YDR318W, strain mcm21, stronger effect = lower value 0.999 | locus YDR334W, strain swr1, stronger effect = lower value 1.02 | locus YDR335W, strain msn5, stronger effect = lower value 1.01 | locus YDR388W, stronger effect = lower value 0.993 | locus YDR392W, strain spt3, stronger effect = lower value 0.977 | locus YDR502C, strain sam2, stronger effect = lower value 0.999 | locus YEL003W, strain gim4, stronger effect = lower value 1.01 | locus YEL037C, strain rad23, stronger effect = lower value 1.01 | locus YEL061C, strain CIN8 (second series), stronger effect = lower value 1.01 | locus YEL061C, strain CIN8, stronger effect = lower value 1.02 | locus YER015W, strain faa2, stronger effect = lower value 1.01 | locus YER016W, strain bim1, stronger effect = lower value 1 | locus YER110C, stronger effect = lower value 0.997 | locus YER111C, strain swi4, stronger effect = lower value 1.01 | locus YER155C, strain BEM2 (second series), stronger effect = lower value 1 | locus YER155C, strain BEM2, stronger effect = lower value 1.02 | locus YER167W, strain BCK2, stronger effect = lower value 1.01 | locus YFR010W, strain ubp6, stronger effect = lower value 1.01 | locus YGL078C, strain dbp3, stronger effect = lower value 1 | locus YGL086W, strain mad1, stronger effect = lower value 1.01 | locus YGL167C, strain pmr1, stronger effect = lower value 1.01 | locus YGL173C, strain kem1, stronger effect = lower value 0.995 | locus YGL227W, strain vid30, stronger effect = lower value 1.01 | locus YGL240W, strain doc1, stronger effect = lower value 0.997 | locus YGL248W, strain PDE1, stronger effect = lower value 1.02 | locus YGL253W, strain hxk2, stronger effect = lower value 1 | locus YGR078C, strain PAC10, stronger effect = lower value 1.01 | locus YGR135W, strain pre9, stronger effect = lower value 1 | locus YGR229C, strain SMI1, stronger effect = lower value 0.997 | locus YGR252W, strain gcn5, stronger effect = lower value 0.916 | locus YHR013C, strain ard1, stronger effect = lower value 1.03 | locus YHR027C, strain rpn1, stronger effect = lower value 1 | locus YHR030C, strain SLT2, stronger effect = lower value 1.03 | locus YHR079C, strain IRE1 (second series), stronger effect = lower value 0.999 | locus YHR094C, strain hxt1, stronger effect = lower value 1 | locus YHR129C, strain ARP1, stronger effect = lower value 1.03 | locus YHR142W, strain chs7, stronger effect = lower value 1.01 | locus YHR200W, strain rpn10, stronger effect = lower value 0.991 | locus YIL066C, strain RNR3, stronger effect = lower value 1.01 | locus YIL073C, strain SPO22, stronger effect = lower value 0.972 | locus YIL125W, strain kgd1, stronger effect = lower value 1 | locus YIR030C, strain dcg1, stronger effect = lower value 0.993 | locus YJL092W, strain hpr5, stronger effect = lower value 1 | locus YJL095W, strain BCK1 (second series), stronger effect = lower value 1.01 | locus YJL095W, strain BCK1, stronger effect = lower value 1.02 | locus YJL115W, strain asf1, stronger effect = lower value 1.02 | locus YJL129C, strain trk1, stronger effect = lower value 0.993 | locus YJL134W, strain LCB3, stronger effect = lower value 1.02 | locus YJL154C, strain vps35, stronger effect = lower value 1.02 | locus YJL164C, strain tpk1, stronger effect = lower value 1.01 | locus YJL166W, strain qcr8, stronger effect = lower value 1 | locus YJL168C, strain set2, stronger effect = lower value 1.01 | locus YJL187C, strain SWE1 (second series), stronger effect = lower value 1.02 | locus YJL187C, strain SWE1, stronger effect = lower value 1.01
